hgDAF12 agonist = hgDAF-12 agonism, primary luciferase screen; AID 687014; activation, % at 6.8 µM; HEK293 GAL4-hgDAF12 UAS-luciferase reporter, agonist luminescence; normalized to butyrate control; 370,000 compounds, 1.8% hits;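 active means activation above a cutoff set at the mean of all screened compounds plus 3 SD, cut at about 10% in these data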;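 further: 0% = DMSO wells and 100% = sodium butyrate wells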
hcDAF-12 act = H. contortus DAF-12 activation, primary screen. HEK293 hcDAF-12 lit1-tk-luc reporter, luminescence; 0% DMSO, 100% Δ7-dafachronic acid. activation, % at 6.8 µM. 370,000 compounds, 1.4% hits. AID 652067;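 active means activation above the mean of all tested compounds plus 3 SD, cut at about 5.5% in these data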;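 further: 100% = response to 3 µM Δ7-dafachronic acid high control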
ssDAF-12 act = activates DAF-12 receptor from parasite S. stercoralis; HEK293 ssDAF-12/GRIP1 lit1-tk-luc reporter, luminescence; % of 3 µM dafachronic acid response; activation, % at 6.8 µM; 370,000 compounds, 1% hits;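 active means activation above the mean over all tested compounds plus 3 SD, cut at about 0.9% in these data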;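 further: 0% = DMSO-only wells and 100% = 3 µM delta7-dafachronic acid wells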
DAX1 inh-1 = inhibits human nuclear receptor DAX1; P51843; HEK293 Gal4-DAX1 luciferase reporter, luminescence; inhibition, % at 6.75 µM; 340,000 compounds, 0.99% hits;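 active means inhibition above the mean over all tested compounds plus 3 SD, cut at about 4.2% in these data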;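 further: 0% = DAX1-transfected cells with DMSO and 100% = empty-vector control cells with DMSO; inhibition shows as a rise in luminescence from relieved DAX1 repression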
Target sequence (P51843 207-470 limits assumed): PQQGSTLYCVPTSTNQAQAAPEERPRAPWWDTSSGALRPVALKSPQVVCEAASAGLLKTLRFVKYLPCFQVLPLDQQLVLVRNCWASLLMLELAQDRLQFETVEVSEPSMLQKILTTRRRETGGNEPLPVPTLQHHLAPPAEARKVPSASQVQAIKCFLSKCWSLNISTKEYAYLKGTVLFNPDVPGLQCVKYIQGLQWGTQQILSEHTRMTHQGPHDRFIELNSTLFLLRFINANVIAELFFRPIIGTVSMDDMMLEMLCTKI
SMARCA2 act = activators of SMARCA2 function | MG213 cells, MMTV-luciferase reporter, dexamethasone, overnight | activation, % at 9.1 µM | 370,000 compounds, 1% hits; in the data active means activation above about 7.8%;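 further: 0% = vehicle wells and 100% = reference activator wells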
DAX1 inh-2 = blocks DAX1 repression of SF-1 activated StAR promoter; 370,000 compounds, 1.1% hits; HEK293T StAR-luciferase reporter, SF-1/DAX-1 repression relief; AID 652010; inhibition, % at 6.8 µM;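 active means inhibition above the mean over all tested compounds plus 3 SD, cut at about 3.6% in these data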;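 further: 0% = DAX-1 cells with DMSO and 100% = cells lacking DAX-1 with DMSO; higher inhibition means more luminescence from relief of DAX-1 repression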
SMARCA2 act conf = SMARCA2 activation, confirmation screen | shares compounds with SMARCA2 act | MG213 cells, MMTV-luciferase with dexamethasone, luminescence, overnight; MG213 cells expressing E1A, Rb sequestered; DMSO wells 0%, reference activator 100% | activation, % at 9.1 µM | 3,500 compounds, 30% hits | AID 652260;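 active means activation above its plate's cutoff, the mean activation of tested wells plus 3 SD, cut at about 7.9% in these data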
GAL4-VP16 Luc = GAL4-VP16 reporter activation counter-screen | activation, % at 9.1 µM | AID 686939 | shares compounds with SMARCA2 act | HEK293 GAL4-VP16 pG5luc reporter, luciferase luminescence; scaled: DMSO wells 0%, SAHA wells 100% | 3,500 compounds, 41% hits;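 active means activation above the solvent-only control well mean plus 3 SD, averaged across control plates, cut at about 5.2% in these data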
* = called active by the depositor; x = no result shown. A selection: hits, their analogues and other compounds. The true share with any hit is near 4.8%.

SMILES	hgDAF12 agonist	hcDAF-12 act	ssDAF-12 act	DAX1 inh-1	SMARCA2 act	DAX1 inh-2	SMARCA2 act conf	GAL4-VP16 Luc
Cc1ccc(-c2nc3ccccn3c2NCc2ccc3c(c2)OCO3)cc1	4	1	-1	1	10*	0	8.2*	5
CC1C/C(=N/NC(=O)c2cccc(F)c2)c2ccc(O)cc2C1 (configuration not stated)	13*	3	-1	2	9.2*	0	-3	0
O=C(O)c1cccc(NC2=C(Cl)C(=O)c3ccccc3C2=O)c1	3	3	-1	-1	6	1	x	x
COc1ccc(-c2cn(-c3ccc(C)cc3)c(=O)n2CC(=O)Nc2ccc(OC)cc2OC)cc1	-3	1	1	1	8.8*	-1	-4	3
CCOC(=O)[C@@]12CN(C(=O)OC(C)(C)C)CC=C1N(Cc1ccc(OC)cc1)C(=O)[C@H]2CC(=O)N1CCSCC1	0	0	-1	x	-4	-1	x	x
Cc1ccc(Cn2nnnc2CN2CCC(O)(c3ccc(F)cc3)CC2)cc1	-1	-1	-2	-1	11*	-1	-3	-2
Clc1ccc(OCc2cnc(Cl)s2)cc1	3	-1	-1	1	1	1	x	x
COc1ccc(N=C2SCC(=O)N2c2ccc(OC)cc2)cc1	0	-1	-1	0	0	-1	x	x
O=C(NCc1cccnc1)c1cccs1	0	0	-1	2	9.5*	1	2	0
COCCN1CCN(c2c(C)c(C)nc3cc(-c4cccc(OC)c4)nn23)CC1	6	3	-1	2	11*	1	9.7*	5
CCc1ccc(/C=C/C(=O)NC2=NCCS2)cc1	10	4	0	x	x	x	x	x
C=CCNc1ccc(C(=O)O)cc1	-1	-1	-1	-1	9.7*	0	3	-1
COc1ccc(-c2cc3c(=O)n(CC(=O)NCCCN4CCC(N5CCCCC5)CC4)ncn3n2)cc1	10	4	0	2	5	-14	x	x
COc1ccc(C(=O)Nn2c(SCc3cccc([N+](=O)[O-])c3)nc3ccccc3c2=O)cc1	0	1	-2	-1	-1	1	x	x
CC(NCC(=O)NCCc1ccc(S(N)(=O)=O)cc1)c1ccc(F)cc1 (configuration not stated)	2	1	0	1	-1	1	x	x
CC(CCc1ccccc1)NC(=O)CN1CCN(c2ccccc2)CC1 (configuration not stated)	2	0	-2	0	8.7*	1	-1	2
OCC1OC(n2ccc3c(SCc4ccccc4)ncnc32)C(O)C1O (configuration not stated)	13*	2	-1	3	9.4*	3	8	9.6*
CC(=O)N=C(N)Sc1nc2ccccc2[nH]1	11*	5.9*	0	1	9.7*	3	6	9.2*
Cc1ccccc1CN1CCCCC(NC(=O)C(C)(C)C)C1=O (configuration not stated)	-2	-1	-1	x	-2	-1	x	x
O=C(Cc1ccccc1[N+](=O)[O-])OCC(=O)c1c[nH]c2ccccc12	6	6	1	2	5	2	x	x
O=C(C1CCN(c2cncnc2)CC1)N1CCCC1	2	0	-1	x	-3	1	x	x
COC(=O)C1=C(C)N(C)C(=NCC2CC2)NC1c1cccc(C(F)(F)F)c1 (configuration not stated)	-2	0	-1	x	-6	1	x	x
Cc1ccc(CSCC(Nc2ccc(C(=O)O)cc2[N+](=O)[O-])C(=O)O)cc1 (configuration not stated)	-2	-2	-1	-1	9.0*	0	0	-1
Brc1cccc(Nc2nc(-c3cccnc3)cs2)c1	10	5	1	0	8.6*	-1	7	6.0*
O=C(NCc1ccco1)O[C@H]1CC[C@@]23CCCN2C(=O)CCC[C@H]3C1	3	2	-2	x	x	x	x	x
SMILES	hgDAF12 agonist	hcDAF-12 act	ssDAF-12 act	DAX1 inh-1	SMARCA2 act	DAX1 inh-2	SMARCA2 act conf	GAL4-VP16 Luc
CCc1ccc(NC(=O)C(=O)NCC2CCCO2)cc1 (configuration not stated)	8	3	-1	4.6*	11*	4.3*	4	16*
CC(=O)Nc1ccc2c(c1)nc1n2CCSC1	0	-2	-2	0	2	0	x	x
CSCCNC(=O)c1ccc(OC2CCN(CCc3ccccc3)CC2)cc1	-1	-1	-1	3	8.0*	0	-1	0
O=C1NC(=S)N(C(=O)c2ccc(F)cc2)/C1=C/c1cccnc1	6	-1	-1	x	-5	0	x	x
O=C(c1cc2cc(F)ccc2[nH]1)N(Cc1cccnc1)CC1CCCN(C2CCCCC2)C1 (configuration not stated)	1	3	0	1	-2	2	x	x
O=C1CCC2(CCCCC2)N1CCCO	-3	0	0	x	-2	-1	x	x
Cc1ccc(C(=O)c2sc3nc4c(cc3c2N)CCC4)cc1	5	2	0	0	9.1*	0	8.4*	8.3*
N[C@H]1CC[C@@H]2SC[C@@H](C(=O)O)N2C1=O	0	0	-1	x	-1	-1	x	x
COc1ccc(/C(O)=C2/C(=O)C(=O)N(c3ccccn3)C2c2ccc(F)cc2)cc1 (configuration not stated)	10	0	0	2	11*	1	1	2
O=C(COc1cccnc1[N+](=O)[O-])Nc1cccc(Br)c1	9	-1	-1	1	11*	2	7	5
CCC(C)N(Cc1ccc(OC)cc1OC)S(=O)(=O)c1cc(Br)ccc1Br (configuration not stated)	2	-1	-1	x	-3	-1	x	x
C(=NOCCc1ccccc1)c1ccccn1	7	0	0	2	4	2	x	x
O=C1c2ccccc2NC(c2ccccc2)N1CCCN1CCOCC1 (configuration not stated)	-1	2	-2	-1	-2	0	x	x
COC(=O)C1=C(C)N(C)C(=NCc2ccc(OC)cc2)NC1c1cccc(C(F)(F)F)c1 (configuration not stated)	0	-2	-1	x	-1	1	x	x

Compound activity (PubChem BioAssay)
